“And” between values parts separate entries of the source, which are not always exact repeats. Identical values can stand only once. Inconclusive results are not listed. Some structures have more than one record in an assay (separate samples or runs), and their calls can disagree. The source made the active and inactive calls. Unless noted, calls follow the shape of the dose curve; as a rule, active = well fitted curve in the direction sought with a large enough effect in the repeat runs; inconclusive = weak or mixed curves; inactive = no such curve, though single readings can be large; an effect the other way counts as inactive or inconclusive. Residues, ends and D or L forms follow the SMILES beside them.

Potency and outcome data for nine compounds are collected here from PubChem BioAssay (Tox21).

Assay [1] can be described thus: qHTS assay to identify small molecule antagonists of the glucocorticoid receptor (GR) signaling pathway - cell viability counter screen (AID 720693). Also: nearly all actives have a fitted effect of over 55% in size.
A short description of assay [2]: qHTS assay for identifying genotoxic compounds that show differential cytotoxicity against isogenic chicken DT40 cell lines with known DNA damage response pathways - Rev3 mutant cell line (AID 743014). Also: nearly all actives have a fitted effect of over 55% in size. Also: potency is read from the fitted curve at half-maximal effect.
Assay [3] can be described thus: qHTS assay for identifying genotoxic compounds that show differential cytotoxicity against isogenic chicken DT40 cell lines with known DNA damage response pathways - Rad54/Ku70 mutant cell line (AID 743015). Also: nearly all actives have a fitted effect of over 60% in size. Also: potency is read from the fitted curve at half-maximal effect.
Assay [4] is described as follows: qHTS assay to identify small molecule antagonists of the androgen receptor (AR) signaling pathway - cell viability counter screen (AID 743033; also: nearly all actives have a fitted effect of over 45% in size).
The nature of assay [5]: qHTS assay to identify small molecule antagonists of the androgen receptor (AR) signaling pathway using the MDA cell line - cell viability counter screen (AID 743041; also: nearly all actives have a fitted effect of over 45% in size). In short, it runs like this:
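Viability counter screen run alongside the AR antagonist reporter: cells seeded 5 h before compound, R1881 added, 16 h incubation at 37C without CO2, fluorescent CellTiter-Fluor signal quantified.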

Assay [6] is described as follows: qHTS assay for identifying genotoxic compounds that show differential cytotoxicity against isogenic chicken DT40 cell lines with known DNA damage response pathways - wild type cell line (AID 743012). Also: nearly all actives have a fitted effect of over 60% in size. Also: potency is read from the fitted curve at half-maximal effect. In short, it runs like this: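 Wild type DT40, 300 cells/well, ~0.5 h settle at 37 C/5% CO2; compounds in DMSO added by pintool; 40 h at 37 C/5% CO2; CellTiter-Glo, 30 min RT; luminescence.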

The target of assay [7] is Androgen receptor (Homo sapiens) (UniProt P10275). The experiment in a line: qHTS assay to identify small molecule antagonists of the androgen receptor (AR) signaling pathway (AID 743035; active = well fitted inhibition curve with a large enough effect in the signal ratio in the repeat runs, not every such curve was filed as active; the % refers to the signal ratio). The essentials:
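Fluorescence from a beta-lactamase FRET substrate (LiveBLAzer B/G, 2 h, room temperature) measured inhibition of R1881-stimulated signaling in GeneBLAzer AR-UAS-bla HEK293 cells exposed to compound for 16 h at 37C.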

For assay [8] the target is unchanged. The assay can be described thus: qHTS assay to identify small molecule agonists of the androgen receptor (AR) signaling pathway (AID 743036; active = well fitted activation curve with a large enough effect in the signal ratio in the repeat runs, with a control signal flat, not every such curve was filed as active; the % refers to the signal ratio). The essentials:
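Activation was read as beta-lactamase FRET signal from LiveBLAzer B/G substrate, added for 2 h at room temperature. Before that, GeneBLAzer AR-UAS-bla GripTite (HEK293) cells had 16 h compound exposure at 37C.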

For assay [9] the target is unchanged. The assay can be described thus: qHTS assay to identify small molecule agonists of the androgen receptor (AR) signaling pathway using the MDA cell line (AID 743040; also: nearly all actives have a fitted effect of over 20% in size). In short, it runs like this: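 Luminescence from ONE-Glo, read after 30 min at room temperature, reflects MMTV-driven luciferase in MDA-kb2 cells (AR- and GR-responsive). Treatment lasted 16 h at 37C, 0% CO2.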

The target is the same in assay [10]. The assay can be described thus: qHTS assay to identify small molecule antagonists of the androgen receptor (AR) signaling pathway using the MDA cell line (AID 743042; also: nearly all actives have a fitted effect of over 55% in size). In short, it runs like this:
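MDA-kb2 cells (human breast carcinoma, stably carrying an MMTV-luciferase reporter responsive to AR and GR) were plated at 3,000 cells/well and preincubated 5 hr at 37C, then given compound plus R1881 agonist for 16 h. ONE-Glo luminescence was read.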

Androgen receptor (Homo sapiens), sequence (P10275 whole entry, looked up): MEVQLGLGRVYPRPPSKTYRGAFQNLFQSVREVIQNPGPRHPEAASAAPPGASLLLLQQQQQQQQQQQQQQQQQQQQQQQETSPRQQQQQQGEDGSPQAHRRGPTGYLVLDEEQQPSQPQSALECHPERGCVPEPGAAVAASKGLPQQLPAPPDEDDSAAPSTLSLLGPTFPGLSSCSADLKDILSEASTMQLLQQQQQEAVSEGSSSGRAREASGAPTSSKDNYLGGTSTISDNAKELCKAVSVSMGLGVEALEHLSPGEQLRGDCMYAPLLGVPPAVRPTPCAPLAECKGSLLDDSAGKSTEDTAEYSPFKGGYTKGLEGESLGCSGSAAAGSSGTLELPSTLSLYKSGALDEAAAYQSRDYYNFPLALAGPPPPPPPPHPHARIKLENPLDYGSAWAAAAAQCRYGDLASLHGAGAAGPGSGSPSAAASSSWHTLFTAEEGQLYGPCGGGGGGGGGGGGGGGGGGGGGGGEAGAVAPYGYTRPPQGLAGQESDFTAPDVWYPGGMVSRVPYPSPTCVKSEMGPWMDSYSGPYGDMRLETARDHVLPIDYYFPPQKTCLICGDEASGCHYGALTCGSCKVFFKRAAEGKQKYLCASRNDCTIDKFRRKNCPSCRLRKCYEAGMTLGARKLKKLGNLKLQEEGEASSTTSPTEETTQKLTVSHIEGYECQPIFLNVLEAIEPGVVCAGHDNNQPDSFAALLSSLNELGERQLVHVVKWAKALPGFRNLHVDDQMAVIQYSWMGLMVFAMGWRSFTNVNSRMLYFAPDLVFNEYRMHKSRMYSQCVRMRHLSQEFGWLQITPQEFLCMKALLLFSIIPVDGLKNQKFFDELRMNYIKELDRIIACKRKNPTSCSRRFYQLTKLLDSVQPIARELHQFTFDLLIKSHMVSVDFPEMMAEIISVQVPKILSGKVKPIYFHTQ

Take `Nc1ccn([C@H]2CC[C@@H](CO)O2)c(=O)n1`: the Potency entry in assay [1] and in assay [5] was “inactive” in each case. Further, the Potency in [2] was 24.3 µM (active); in [3], 53.5 µM (active) and 24.3 µM (active). In addition, the result in [4] was inactive.

On to `CC(O)C(=O)O` (centres undefined), for which the Potency entry in [1], in assay [6], in assay [2], in assay [3] and in [5] was “inactive” in each case. In addition, the call in assay [4] was inactive.

Turning to `Cc1cc(=O)[nH]c(=S)[nH]1`, the Potency result in assay [1], in assay [6], in assay [2], in assay [3] and in [5] was “inactive” each time. The outcome in assay [4] was inactive.

In the case of `O=C(O)c1cc(N=Nc2ccc(S(=O)(=O)Nc3ccccn3)cc2)ccc1O`, the Potency entry in [1], in assay [6], in assay [2], in assay [3] and in assay [5] was “inactive” throughout. In assay [4], the outcome was inactive.

As for `C1N2CN3CN1CN(C2)C3`, the Potency entry in assay [1], in assay [6], in assay [2], in assay [3] and in assay [9] was “inactive” each time. Also, the call in assay [4], in [7], in assay [8] and in [10] was inactive.

As for `COC(=O)[C@H](Cc1ccccc1)NC(=O)[C@@H](N)CC(=O)O` (H-Asp-Phe-OMe), the Potency result in [1], in [6], in assay [2], in assay [3] and in assay [5] was “inactive” each time. For the same compound, in assay [4], the call was inactive.

As for `Cc1ccccc1C(OCCN(C)C)c1ccccc1` (centres undefined), in assay [1], the Potency result was “inactive”. For the same compound, the Potency result in [2] is “inactive and 61.1 µM (active) and 54.5 µM (active)”; in [3], “inactive and 61.1 µM (active) and 68.6 µM (active)”. Moreover, in assay [4], the result was inactive.

With `N=C(N)c1ccc(OCCCCCOc2ccc(C(=N)N)cc2)cc1`, the Potency in assay [6] was 1.88 µM (active) and 5.42 µM (active) and 1.31 µM (active); in assay [2] it was 2.98 µM (active) and 2.16 µM (active) and 1.85 µM (active); in [3], 2.66 µM (active) and 2.72 µM (active) and 1.65 µM (active). Also, the Potency entry in assay [5] was “inactive”.

For `CCC1(c2ccccc2)C(=O)NCNC1=O`, the Potency entry in [1] and in assay [5] was “inactive” in each case. The compound was classed as inactive in assay [4].
